The results in this text go back to PubChem BioAssay AID540363 (National Center for Advancing Translational Sciences (NCATS), 2011).

Inconclusive results are not listed. A number with no mark means an inactive call. Calls of active or inactive are those of the source. The call rests on the fitted dose curve; in most records, active means well fitted cell-killing curve with a large enough effect; inconclusive means small, poorly fitted or top-dose-only effect; inactive means flat fitted curve, though single readings scatter.

This assay in a line: PC3M Cytotoxicity Assay for Compounds that Inhibit the Perinuclear Compartment: Chemistry Optimization Followup. Conditions: PC3M-GFP viability, ATPLite luminescence, 24 h; series mostly up to 46.1 µM; activity change, negative = cytotoxicity: at the top concentration. The source says: The perinucleolar compartment (PNC) is a non-membrane-bound nuclear subdomain that is associated with but structurally distinct from the nucleolus. The PNC is a heritable trait, in which the number of PNCs per cell in daughter cells often mimics that of their mother cells. The PNC is heterogeneous in shape, is stable through interphase, disassembles during mitosis, and reassembles in early G1. The PNC is concentrated with newly synthesized RNA polymerase III (pol III) RNAs (MRP RNA, RNAse P H1 RNA, hY RNAs[hY1, 2, 5], Alu RNA, and SRP [7SL] RNA) and RNA binding proteins (nucleolin, PTB, CUG-BP, KSRP, Raver1, Raver2, and Rod). […] Extensive in vitro studies have shown that the PNC is unique to tumor cells and preferentially forms in tumor cells derived from solid tissues. Examination of cancer cell lines from various origins and malignant capacities has shown that PNC prevalence correlates with the malignancy of tumors and has the potential to be developed as a pan-cancer prognostic marker. […] Although the PNC is associated with a DNA locus and a handful of components have been identified, much remains to be investigated regarding the structure and function of the PNC and its mechanistic link to cancer. We have previously shown that PNC prevalence reduction is a valid strategy to identify compounds that can be used to study the structure and function of the PNC. It is necessary, however, to create a screening platform that is able to test a large number of compounds in an automated fashion. Here we report the development and robustness of an automated whole-cell phenotypic image-based screening assay that is capable of identifying such compounds. We conducted a followup assay to measure the effect of the lead candidates on cell health by measuring ATP levels (ATPLite). The highly metastatic PC3M-GFP reporter cell line was used in this study. NIH Chemical Genomics Center [NCGC] NIH Molecular Libraries Probe Centers Network [MLPCN] MLPCN Grant: MH082371-01A2 Assay Submitter (PI): Sui Huang, Northwestern University, Feinberg School of Medicine, Cell and Molecular Biology, Chicago, Illinois.
1. Cells at a density of 75-90% confluency in T175 flasks were harvested using 7 ml TrypLE Express cell dissociation reagent. After dissociation (5 minutes room temperature incubation) 10 ml of complete media was added to the TrypLE/cell suspension. The liquid was transferred to a 50 ml Conical tube and cells were pelleted at 1000 RPM for 5 min. Supernatant was removed and cells were resuspended to a final density of 150-200 cells/ul in complete media. 2. Cells were plated in 5 ul volume (2000 cells/well) into 1536 well White solid bottom plates and allowed to recover and adhere at 37 C in a humidified 5% CO2 incubator for 4 hours. 3. After 4 hour incubation, compound libraries (23 nl of […] in columns 5-48) were transferred to the plates in duplicate using a 1536 well pintool. Camptothecin positive control (59 uM final) was added to column 2 and 1:3 dilutions of camptothecin was added to column 3. DMSO negative controls were present in columns 1 and 4. 4. After a 24 hour incubation in the 37 C incubator, all wells were treated with 3 ul of ATPLite reagent using a multidrop combi dispenser (ThermoFisher). Bubbles that formed during dispensing were removed by spinning the plates for 1 minutre at 1500 RPM on a table top centrifuge. 5. Luminescencent signal was detected on a Viewlux CCD based imager (PerkinElmer) with a clear filter and a 30 second integration time. The PC3M cell line stably expressing the PTB-GFP was provided by Sui Huang of Northwestern University. The media and cell culture reagents were purchased from Invitrogen (Carlsbad, CA), ATPLite came from PerkinElmer.
(In general: ATP-based viability assays read luminescence as a measure of living cells.)
With `N=c1c2c(-c3ccccc3)c(-c3ccccc3)n(CCc3ccccc3)c2ncn1C1CCC(O)CC1` (stereo not given), the Potency is 17.7 µM (active).

With `CN(C)CCn1cnc2c(c(-c3ccccc3)c(-c3ccccc3)n2CCc2ccccc2)c1=N`, the Potency is 15.8 µM (active).

Take `N=c1c2c(-c3ccccc3)c(-c3ccccc3)n(Cc3ccccc3)c2ncn1CC1CCCO1` (stereo not given): the Potency was 19.9 µM (active).

For `CCOC(CCCn1cnc2c(c(-c3ccccc3)c(-c3ccccc3)n2CCc2ccccc2)c1=N)OCC`, the Potency was 22.3 µM (active).

Regarding `COCCn1cnc2c(c(-c3ccccc3)c(-c3ccccc3)n2CCc2ccccc2)c1=N`, the Potency is 15.8 µM (active).

For the molecule `N=c1c2c(-c3ccccc3)c(-c3ccccc3)n(CCc3ccccc3)c2ncn1CCCCCO`, the Potency is 17.7 µM (active).

In the case of `N=c1c2c(-c3ccccc3)c(-c3ccccc3)n(CCc3ccccc3)c2ncn1CC1CCCO1` (stereo not given), the Potency is 11.2 µM (active).

On to `COCCn1cnc2c(c(-c3ccccc3)c(-c3ccccc3)n2Cc2ccc(OC)cc2)c1=N`, for which the Potency was 17.7 µM (active).

For `C[C@H]([C@@H](O)c1ccccc1)n1cnc2c(c(-c3ccccc3)c(-c3ccccc3)n2Cc2ccccc2)c1=N`, the Potency was 15.8 µM (active).

`COc1ccc(Cn2c(NC=N[C@H](C)[C@@H](O)c3ccccc3)c(C#N)c(-c3ccccc3)c2-c2ccccc2)cc1`: the Potency was 19.6 µM (active).

As to `COc1ccc(Cn2c(-c3ccccc3)c(-c3ccccc3)c3c(=N)n(CC4CCCO4)cnc32)cc1` (stereo not given), the Potency is 19.9 µM (active).

As for `N=c1c2c(-c3ccccc3)c(-c3ccccc3)n(CCc3ccccc3)c2ncn1CCCO`, the Potency was 15.6 µM (active).

As for `COc1ccc(Cn2c(-c3ccccc3)c(-c3ccccc3)c3c(=N)n(CCCCO)cnc32)cc1`, the Potency is 12.5 µM (active).

For the molecule `COC(Cn1cnc2c(c(-c3ccccc3)c(-c3ccccc3)n2CCc2ccccc2)c1=N)OC`, the Potency is 17.7 µM (active).

Take `CN(C(=O)c1cccs1)c1cccnc1`: the “activity change, negative = cytotoxicity” value is 3.37%.

In the case of `CN(C)CCCn1cnc2c(c(-c3ccccc3)c(-c3ccccc3)n2CCc2ccccc2)c1=N`, the Potency was 22.3 µM (active).

As for `CN(C)CCn1cnc2c(c(-c3ccccc3)c(-c3ccccc3)n2Cc2ccccc2)c1=N`, the Potency is 17.7 µM (active).

As for `CN(C)CCCn1cnc2c(c(-c3ccccc3)c(-c3ccccc3)n2Cc2ccccc2)c1=N`, the Potency was 25 µM (active).

Take `COc1ccc(Cn2c(-c3ccccc3)c(-c3ccccc3)c3c(=N)n(CCCCCO)cnc32)cc1`: the Potency was 15.8 µM (active).

As for `N=c1c2c(-c3ccccc3)c(-c3ccccc3)n(CCc3ccccc3)c2ncn1[C@H](CO)Cc1ccccc1`, the Potency was 19.9 µM (active).
